Assay outcomes as filed in PubChem.
PKA-R2B act = activators of PKA-R2B holoenzyme, primary screen, biochemical, fluorescence polarization, Cy5-IP20, human. AID 504700, 2011. PKA-R2B holoenzyme dissociation; R2B truncated from residue 108, S112A mutant; 0% DMSO only, 100% 113 µM cGMP. cAMP-dependent protein kinase catalytic subunit beta (Homo sapiens) + cAMP-dependent …. activation, % at 11.4 µM. 340,000 tested, 0.079% active;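 active = activation above a cutoff set at the mean over all compounds plus 3 SD, cut at about 18% in these data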;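 note: higher means more holoenzyme dissociation and a rise in polarization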
PKA-R1A activ = activators of PKA-R1A holoenzyme, primary screen, biochemical, fluorescence polarization, Cy5-IP20, bovine R1A, mouse PKAc. cAMP-dependent protein kinase type I-alpha regulatory subunit (Bos taurus) + …. PKA-R1A dissociation; scaled: DMSO 0%, 113 µM cGMP 100%. activation, % at 11.4 µM. 340,000 tested, 0.083% active;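 active = percent activation above the mean of all tested compounds plus 3 SD, cut at about 19% in these data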;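 note: higher means more PKAc released from R1A so a rise in polarization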
CendR NRP1 mod = modulators of CendR peptide binding to NRP-1, primary screen, biochemical, fluorescence polarization, uHTS. FAM-RPARPAR peptide binding to NRP-1. inhibition, % at 25 µM. 360,000 tested, 0.85% active. AID 602438, 2012;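 active = inhibition or corrected inhibition above about 18%, plus a signal ratio from 0.5 to 1.5, limit read from the data, passing the limit was not always enough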
ATG4B inh = ATG4B protease inhibitors, primary screen, biochemical, fluorescence, uHTS. Cysteine protease ATG4B (Homo sapiens), Q9Y4P1. ATG4B cleavage of LC3-PLA2, NBD-HPC fluorescence, 1 h. inhibition, % at 8.33 µM. 340,000 tested, 0.51% active; in the data active = inhibition above about 40%
VLA-4 inh = inhibition in human VLA-4 binding assay, primary screen, VLA-4 allosteric modulator project, MLPCN library, flow cytometry, VLA-4 expressing cells; ligand binding flow cytometry; Integrin alpha-4 (Homo sapiens), P13612; 330,000 tested, 0.2% active; inhibition, % (about 7 µM as worked out from the volumes in the protocol); in the data active = inhibition above about 50%
Starred values were filed as active, the others as inactive; . = no result given; ! = not confirmed by another sample. A selection: hits, their analogues and other compounds. The true share with any hit is near 1.6%.

SMILES	PKA-R2B act	PKA-R1A activ	CendR NRP1 mod	ATG4B inh	VLA-4 inh
O=c1c2ccccc2nc(SCc2nnc(-c3ccccc3Br)o2)n1-c1ccccc1	1.4	-0.3	-2.8	45.1*	6.5
CN(CCNC(=O)c1cccc(N2CCCC2=O)c1)Cc1ccccc1	15.9	6.9	17.6*	-8.3	7.8
O=C(COC(=O)c1ccc(N2CCCC2=O)cc1)c1ccccc1	-6.6	-1.7	28.3*	2.5	13.0
NC(=O)C1=C[C@H](c2ccc(Br)cc2)C[C@H](OCc2ccc(CO)cc2)O1	-7.4	-12.0	26.4*	-10.5	1.9
Cc1cccc(C(=O)NC(=S)Nc2ccc(S(=O)(=O)N(C)c3ccccc3)cc2)c1	-8.3	-3.9	0.6	6.5	22.7
Cc1ccc(OCCC(=O)OCC(=O)Nc2ccc3c(c2)OCO3)cc1	-10.3	2.9	8.8	-3.0	2.7
O=S(=O)(Nc1ccc(Cl)cc1NS(=O)(=O)c1ccccc1)c1ccccc1	2.6	-6.1	17.2*	-3.0	.
CN(C)CCOC(=O)C1(c2ccccc2)CCOCC1	1.8	-6.1	24.4*!	-3.0	12.8
COc1ccc(-c2cc(-c3ccco3)[nH]c(=O)c2C#N)cc1	0.6	0.5	-38.3	-1.6	-2.6
COc1ccc(C(C)NC(=S)NCc2ccc(F)cc2)cc1OC (stereo not drawn)	-3.3	3.1	-5.9	10.1	-3.3
O=C(O/C(=C/c1ccccc1)C(F)(F)F)c1ccccc1	-6.1	-3.8	15.6	-2.5	.
CCn1c(N2CCN(S(=O)(=O)c3ccc(F)cc3)CC2)nc2ccccc21	-4.3	1.0	-8.4	28.1	-14.0
CCCCNC(=O)C(NC(=O)c1cnccn1)C(=O)c1ccccc1 (stereo not drawn)	.	.	17.1	.	.
O=C(CCNS(=O)(=O)c1ccc(Br)cc1)N1CCN(c2ccccc2O)CC1	-16.3	-14.1	-2.0	-14.1	17.8
CCc1ccc(S(=O)(=O)/N=C2\C=C(Nc3cccc(C(=O)O)c3)C(=O)c3ccccc32)cc1	-3.1	-18.4	40.7*	4.3	5.0
CCOC(=O)c1ccc2ncc(C(=O)OCC)c(NCCN3CCOCC3)c2c1	10.0	-6.0	5.0	-5.4	12.7
Cc1ccnc(NC(c2ccccc2)c2ccc3cccnc3c2O)c1 (stereo not drawn)	4.6	1.9	33.0*	13.1	.
Cc1ccc(F)cc1NC(=O)COC(=O)C1CC2CCCC(C1)C2=O (stereo not drawn)	2.2	4.8	30.0*	.	.
C#CCOCCOCCOCCNc1nc(N2CCN(C(=O)CCCCCCCCCCNC(=O)[C@H](CCCN=C(N)N)n3cc(C[C@@H](C)CC)nn3)CC2)nc(N2CCN(C(=O)CCCCCCCCCCNC(=O)[C@@H]([C@H](C)CC)n3cc(CCCCCN)nn3)CC2)n1	.	.	.	.	-12.4
CN(C)CCNC(=O)c1cccc(-c2cc(NC=O)c3ncc(-c4cccc(C(F)(F)F)c4)n3c2)c1	.	.	-40.5	.	.
O=S(=O)(/N=C(\c1ccccc1)N1CCOCC1)c1cccs1	10.5	-7.7	27.0*	-6.0	4.1
O=C(Nc1ccc2c(c1)CCC2)c1ccc(F)c(S(=O)(=O)N2CCOCC2)c1	3.6	-7.2	25.3*	-11.6	10.5
Cc1[nH]nc2c1C(c1ccc(OC(=O)c3ccco3)cc1)C(C#N)=C(N)O2 (stereo not drawn)	-4.0	-4.9	20.3	54.2*	0.9
Cn1c(=O)cc2c3c(c(N4CCCCC4)ccc31)C(=O)c1ccccc1-2	.	.	57.9*	-1.4	-11.4
COc1ccc(C(=O)COC(=O)C2COc3ccccc3O2)c(OC)c1 (stereo not drawn)	-2.6	-0.1	1.6	.	.
COc1ccccc1N(C)S(=O)(=O)c1ccc(C(=O)N2CCCC(C(F)(F)F)C2)cc1 (stereo not drawn)	-0.1	-7.0	-9.5	-2.5	12.7
C[C@H]1CN([C@@H](C)CO)C(=O)CCCn2nncc2CO[C@@H]1CN(C)Cc1ccncc1	-5.5	2.4	-0.2	.	.
